Results from the supplement of paper PMC6555819.

Each sequence was assayed on VDR:RXRa (NR concentration 270 nM, RXRa partner concentration 90 nM) (assay: PBM binding z-score (relative to random genomic background probes); higher = stronger binding; sequences stand for … in GC…GCGATTGACAGCGTAGAATGAAGG).
Procedure: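 Protein-binding microarray (Agilent 4x180K custom design, double-stranded 60-nt probes: 5' GC cap, 34-nt variable region, 24-nt constant primer region; full probe sequence given). Purified or IVT nuclear receptor:RXRα heterodimers (3:1 NR:RXRα, mostly 270:90 nM) or homodimers were incubated for 1 h in PBS with 2% milk and no ligand, then detected with Alexa488 antibodies. Fluorescence from o1-orientation probes (~5 replicates averaged) was converted to z-scores against 500 random hg19 background probes. Variable regions are seed direct-repeat (DR0–DR5) sites, all their single-nucleotide variants and half-site ablations.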

Sequence | PBM binding z-score
GCATATAGGTGATACAAGGTGAAAGTCCGATTGT | 0.445
TCGAGTAGGTTACCAATGGGCCATTCAGCTTTCT | 0.0845
CCAACTAGGTCACCGGAAGGTCAAAGTCCGCATG | 5.87
CCTGCTAGGTCAGGGTCAGCTAATCTACAGTATG | 2.86
GCTCGGAGGAAAAGGTCAGAGCTTTGTCCGTAGA | 2.14
CCTACTGGGCCACGAAACGTCATTGATTCAGTGA | -0.697
ATCGAAAGGTCGAGGTGAGTAGAGAGAAAGGGAA | 2.27
CCAACTGGGGCAAGGTTACCATAACGCACAGCCA | 0.166
CGTCAAAGTTCAACCAAGGTAACGTAAAGCACGC | 4.77
CCAGACAGGTGAAAGGTAACCCAGTCTGGTACGC | 0.645
GCTCGTTGGTCAGTAAAAGGTCACACACCGGTCG | 4.26
TCGAGTAGGTTGCCAATGGGGCATTCAGCTTTCT | -0.316
CGTCCAAGGTCAGACAGGTCAGTGAATGCCGAGT | 5.82
GCGACTGGGGCATCAGCACGTTACCATAACTTAA | -0.365
TCAGACAGATGAAGGTAACTCAGGTACGCAGTCG | 0.608
TCTAGAAGGCCAGAGGGTCACTCAAGAGGTACGG | 2.05
CAAACTAGGTCACGAAACGTCAAAGTCGAATGAC | 2.2
CGTGCAAGGTCAAAGGTCAGTGAAGAGATGACGG | 6.7
CCGACTGGGGCATAAGTTTACCATAAGCCAGCCC | -0.462
TCTTGTACATCAGCAGGTTAAGAAAGCTGGCCAA | 0.622

Sequence | PBM binding z-score
CGAACTAGGTCCTCCAGGACAGTGAATACATTGA | -0.247
AGAATGAGGTTACTAAGATCAGGGAATTGCGGTC | 1.42
CCAGACAGGTGAGCAGGTAACTCAGCCTCGATTA | -0.287
ATCTCTAGTTAACAAGTTCAGTGAAAGAGAGGAC | 2.52
CCTTACGGGTCACGCGGTTATAGCACGACGAGCG | 4.4
ATATGTAGGTTACATCCGGGACATTCAGGCTATG | 1.14
CGTCCACGGTCAAAGGTCAGTGAAGAGATGACGG | 3.76
AGTCAAAGTTCCCTAGGTAACGTAAGATTCAGCT | -0.251
GCACATAGGTAATACAAGGTGAAAGTCCGATTGT | 0.394
TAGCCTTGGTCAGATCGGGCCAGTATACGCTATA | -0.557
ATCTCTAGGTAAATATAGTTCAGTGAATGCAAAT | 1.44
CAAACTAGCTCACGAAAGGTCAAAGTCGAATGAC | 4.32
TCGAGTAGGTTACCAGTGGGGCATTCAGCTTTCT | 0.134
TCAGTCAGGTGAAGGTAACTCAGGTACGCAGTCG | 0.652
CCTGCTAGGTCATGGTCCGCTAATCTACAGTATG | 1.27
TGAATGAGGTTATAAGATCACGGAACGTTGCAAA | 1.53
TCATATAGGTAAAAGGTGACAGTCGGTGTGGTAA | 1.35
TCCAGCAGGCCAGAGGGTCACTCAAGAGGTACGG | 1.34
CCATACAGGTGAAAGGTAACTCAGTCTGGTACGC | 0.988
ACTCGGAGAACAAAGGTCAGAGCTACGCCAGTGA | 2.77
